The nature of test [1]: viability loss in pontine glioma line – cell-based, SU-DIPG-XVII, MIPE5.0, CellTiter-Glo, qHTS, dose response (AID 1347060).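 On AC50: cells exposed to compound for 48 hours before viability readout.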 The note with it: CellTiter-Glo ATP luminescence. Background: In ATP-based viability assays light output follows the ATP content of the culture.
A short description of test [2]: viability loss in pontine glioma line – cell-based, SU-DIPG-XIII, MIPE5.0, CellTiter-Glo, qHTS, dose response (AID 1347064; cut-off not given, nearly all actives have AC50 up to about 23 µM;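 on AC50: cells exposed to compound for 48 hours before the viability read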). The note with it: CellTiter-Glo ATP luminescence.
A short description of test [3]: viability loss in pontine glioma line – cell-based, SU-DIPG-XXV, MIPE5.0, CellTiter-Glo, qHTS, dose response (AID 1347065).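 Further: cells exposed to compound for 48 hours before ATP readout.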 The note with it: CellTiter-Glo ATP luminescence.
Test [4] in a line: growth inhibition of DIPG cells – cell-based, MIPE5.0 library, qHTS (AID 1347068; cut-off not given, nearly all actives have IC50 up to about 30 µM;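 on IC50: cells exposed to compound for 48 hours before viability readout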). The note with it: SU-DIPG-XXV viability. For orientation: In qHTS, concentration-response curves come from the screen itself.
Test [5] in a line: viability loss in pontine glioma line – cell-based, JHH-DIPG-1, MIPE4.0, CellTiter-Glo, qHTS, dose response (AID 1347062; cut-off not given, nearly all actives have AC50 up to about 27 µM;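 on AC50: cells exposed to compound for two days before readout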). The note with it: JHH-DIPG-1 viability, CellTiter-Glo ATP luminescence.
Test [6] in a line: viability loss in pontine glioma line – cell-based, SU-DIPG-IV, MIPE4.0, CellTiter-Glo, qHTS, dose response (AID 1347063; cut-off not given, nearly all actives have AC50 up to about 30 µM;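 further: compound exposure lasted 48 hours before the viability readout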). The note with it: CellTiter-Glo ATP luminescence.
Test [7] is described as follows: growth inhibition of DIPG cells – cell-based, MIPE4.0 library, CellTiter-Glo luminescence, qHTS (AID 1347066; cut-off not given, nearly all actives have AC50 up to about 30 µM;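 further: cells exposed to compound for 48 hours before readout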). The note with it: SU-DIPG-VI viability, CellTiter-Glo ATP luminescence.
Test [8] in a line: JHH-DIPG-1 glioma cell viability, MIPE5.0 library, CellTiter-Glo luminescence, qHTS (AID 1347067).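 Further: cells exposed to compound for 48 hours before readout.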 The note with it: JHH-DIPG-1 glioma viability, CellTiter-Glo ATP luminescence.
Test [9] can be described thus: viability loss with induced miR-34 in A549 – imaging, A549 dox-inducible miR-34, nuclei and caspase counts, primary screen (AID 1347080;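 active means compounds whose cell count with miR-34 switched on is under 0.7 times the count with it off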). The note with it: A549 miR-34 inducible, Hoechst nuclei count, 48 h.
Test [10] is described as follows: MELAS cybrid and Rieske KO viability enhancers – cell-based, MELAS cybrids, Rieske KO mouse fibroblasts, CellTiter-Glo, primary screen (AID 1508586;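 active means mean z-score across replicates of 1.96 or higher in either the MELAS or the Rieske mutant cell line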;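 further: z relative to plate mean and SD of compound and empty wells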). The note with it: low glucose.
Test [11] is described as follows: compounds altering HSF1 focus formation in cells – imaging, Selleck Cancer Library (AID 1347162; in the data active means plate-normalised HSF1 focus index below about 0.46). The note with it: human cells, HSF1 nuclear foci imaging, at 10 µM; SSMD: measured here: HSF1 foci SSMD mean; cell count: measured here: cell number; plate-normalised HSF1 focus index: stronger effect = lower value.
The mark [12] stands for this setting: stronger effect = lower value, cell number ratio, induced over uninduced.
Setting [13] is: measured here: relative caspase fold change +Dox/-Dox.
[14] abbreviates: measured here: total cells with miR-34 induction, stronger effect = lower value.
Where [15] appears, read: measured here: total cells without miR-34 induction.
Where [16] appears, read: MELAS cybrid survival, CellTiter-Glo 48 h, stronger effect = higher value.
Setting [17] is: Rieske KO mouse fibroblast survival, CellTiter-Glo 72 h.

Each structure is given as a SMILES string. Results filed as inconclusive are left out. Calls of active or inactive are those of the source. Unless noted, cut-off not given; nearly all actives show AC50 up to about 26 µM.

Turning to `NC(=O)[C@@H](CC1CC1)[C@@H](CCC(F)(F)F)C(=O)N[C@H]1N=C(c2ccccc2)c2cccc(F)c2NC1=O`, the result in test [1], in test [2], in test [3] and in test [4] was inactive.
As for `CCN1C[C@]2(OC(=O)c3ccccc3NC(C)=O)CC[C@H](OC)[C@@]34[C@@H]2C[C@@H]([C@@H]13)[C@@]1(O)C[C@H](OC)[C@H]2C[C@@H]4[C@]1(O)[C@H]2OC`, the outcome in [1], in test [5], in [6], in test [2], in test [3] and in test [7] was inactive. Further, the outcome in test [8] and in test [4] was inactive.
With `C[C@H]1[C@H](O)[C@@H](C)/C=C/C=C/CC/C=C/C=C/C=C/C=C/[C@H](O[C@@H]2O[C@H](C)[C@@H](O)[C@H](N)[C@@H]2O)C[C@@H]2O[C@](O)(C[C@@H](O)[C@H](O)CC[C@@H](O)C[C@@H](O)C[C@@H](O)CC(=O)O[C@H]1C)C[C@H](O)[C@H]2C(=O)O`, the compound was called inactive in test [1], in test [2], in [3], in test [8] and in [4].
With `CN[C@@H]1C[C@H]2O[C@@](C)([C@@H]1OC)n1c3ccccc3c3c4c(c5c6ccccc6n2c5c31)C(=O)NC4`, the AC50 (commonly the concentration at which the activity in the assay is half-maximal) in test [1] was 118 nM (active); in [2], 263 nM (active); in [3], 209 nM (active); in test [8] it was 209 nM (active). Besides, the half-inhibitory concentration (IC50) (usually the point on the concentration scale where inhibition reaches its midpoint) in [4] is 833 nM (active). Further, the fold change in test [9] (setting [12]) was 1.19 (inactive); in test [9] (setting [13]), 0.478. Further, the cell count in [9] (setting [14]) came out at 874; in [9] (setting [15]), 732.
Take `C[C@@H]1CC[C@@]2(OC1)O[C@H]1C[C@H]3[C@@H]4CC=C5C[C@@H](O[C@@H]6O[C@H](CO)[C@@H](O[C@@H]7O[C@@H](C)[C@H](O)[C@@H](O)[C@H]7O)[C@H](O)[C@H]6O[C@@H]6O[C@@H](C)[C@H](O)[C@@H](O)[C@H]6O)CC[C@]5(C)[C@H]4CC[C@]3(C)[C@H]1[C@@H]2C`: the AC50 in test [1] is 661 nM (active); in [5], 2350 nM (active); in [6] it was 833 nM (active); in [2] it was 148 nM (active); in test [3], 468 nM (active); in test [7], 5260 nM (active). Moreover, in test [8], the AC50 is 742 nM (active). Moreover, in [4], the IC50 was 3720 nM (active).
Consider `O=S(=O)(F)Cc1ccccc1`, for which the result in test [1], in [5], in [6], in test [2], in [3] and in test [7] was inactive. In addition, the result in test [8] and in test [4] was inactive. In addition, the fold change in test [9] (setting [12]) was 0.924 (inactive); in [9] (setting [13]), 0.551. In addition, the cell count in test [9] (setting [14]) was found to be 9940; in [9] (setting [15]), 10800. Moreover, the z-score is -0.358 (inactive) in test [10] (setting [16]) and 0.553 in test [10] (setting [17]).
As for `COc1cc(C)[nH]c(=O)c1CNC(=O)c1c(C)n([C@H](C)C2CCN(CC(F)(F)F)CC2)c2ccccc12`, the call in test [1], in test [3] and in test [8] was inactive.
As to `O=c1[nH]c2ccc(Cl)cc2c(N[C@@H]2CN3CCC2CC3)c1-c1nc2ccccc2[nH]1`, the AC50 in test [1] is 2630 nM (active); in test [5], 1870 nM (active); in test [6] it was 1660 nM (active); in test [2] it was 3320 nM (active); in test [3], 3720 nM (active); in test [8] it was 3320 nM (active). The IC50 in [4] was 8330 nM (active).
Turning to `CC(=O)Nc1ccc(OC[C@](C)(O)C(=O)Nc2ccc([N+](=O)[O-])c(C(F)(F)F)c2)cc1`, the result in test [1], in test [5], in [2], in test [3], in [7] and in test [8] was inactive. In addition, the outcome in test [4] was inactive. In addition, the results for the fold change in test [9] (stronger effect = lower value) and in [9] (setting [13]) were 0.963 (inactive) and 0.857, respectively. For the same compound, the results for the cell count in test [9] (setting [14]), in test [9] (setting [15]) and in test [11] were 7800, 8100 and 7020, respectively. The SSMD in [11] came to 0.174. Besides, the plate-normalised HSF1 focus index in test [11] is 1.01 (inactive). For the same compound, the results for the z-score in [10] (setting [16]) and in [10] (setting [17]) were -0.592 (inactive) and 0.733, respectively.
As to `C=C(C)[C@@H]1CCC(C)=C[C@H]1c1c(O)cc(CCCCC)cc1O`, the figures for the AC50 in [1], in [2] and in test [8] were 26300 nM (active), 23500 nM (active) and 23500 nM (active), respectively.

(Values after PubChem BioAssay.)
